Results filed as inconclusive are left out. Where a call stands in place of a potency, no number is given. Activity calls are given as the source filed them. Calls come from the whole dose curve; as a rule, active = well fitted curve in the direction sought with a large enough effect; inconclusive = small, poorly fitted or top-dose-only effect, or another doubt; inactive = no such curve, though single readings can be large; an effect the other way counts as inactive or inconclusive.
Columns and labels:
[1] = Cell Viability - LYMP2-009 (AID 968);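 note: cells exposed to compound for 24 h at 37 °C; nearly all actives have a fitted effect of over 55% in size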; note: potency is the fitted concentration of half-maximal effect
[2] = Cell Viability - LYMP2-011 (AID 969); note: nearly all actives have a fitted effect of over 60% in size; note: potency is the fitted concentration of half-maximal effect
Method in brief: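 Acute toxicity is scored as a concentration-dependent drop in intracellular ATP of a human lymphoblastoid line after 24 hr treatment. Values are AC50s modeled with the Hill equation.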

[3] = Cell Viability - LYMP2-013 (AID 970);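 note: cells exposed to compound for 24 h at 37 °C; nearly all actives have a fitted effect of over 55% in size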; note: potency is the fitted concentration of half-maximal effect
Method in brief: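 Acute toxicity was measured in human lymphoblastoid cells (2500/well) exposed to compound titrations for 24 hr, with ATP luminescence (CellTiter-Glo) as read-out and AC50 fitted by Hill equation.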

[4] = Cell Viability - LYMP2-015 (AID 971); note: nearly all actives have a fitted effect of over 55% in size; note: potency is the fitted concentration of half-maximal effect
Method in brief: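 Acute toxicity was scored as a concentration-dependent drop in intracellular ATP in lymphoblastoid cells after 24 hr compound exposure in complete medium. Detection used CellTiter-Glo luciferase luminescence.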

[5] = Cell Viability - LYMP2-017 (AID 972);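 note: cells exposed to compound for 24 hours at 37 °C; nearly all actives have a fitted effect of over 55% in size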; note: potency is the fitted concentration of half-maximal effect
Method in brief: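 Steps: plate 2500 lymphoblastoid cells per well; incubate 5 hr at 37 C; add compound across a concentration series and incubate 24 hr at 37 C; add CellTiter-Glo and read luminescence after 30 min at room temperature; fit Hill curves for AC50.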

[6] = Cell Viability - LYMP2-019 (AID 973); note: potency is the fitted concentration of half-maximal effect
Method in brief: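 Cells plated at 2500/well and allowed 5 hr at 37 C before compound addition. After 24 hr incubation, CellTiter-Glo reagent was added, plates sat 30 min at room temperature, and luminescence was recorded.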

[7] = Cell Viability - LYMP2-021 (AID 974); note: potency is the fitted concentration of half-maximal effect
Method in brief: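 Concentration-response cytotoxicity in a human lymphoblastoid line: 24 hr treatment at 37 C in complete culture medium, tetraoctylammonium bromide as positive control, luminescent ATP quantitation as viability measure.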

[8] = Cell Viability - LYMP2-023 (AID 975)
Method in brief: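 Concentration-dependent drop in intracellular ATP measures acute cytotoxicity in a human lymphoblastoid line treated for 24 hours in complete culture medium. AC50 values are taken from Hill-equation fits of qHTS data.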

[9] = Cell Viability - LYMP2-025 (AID 976);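 note: series mostly up to about 92 µM; cells exposed to compound for 24 h at 37 °C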
Method in brief: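 In qHTS format, LYMP2-025 lymphoblastoid cells in complete culture medium received compound for 24 hr; ATP-based CellTiter-Glo signal gave viability, with AC50 derived by Hill equation.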

[10] = Cell Viability - LYMP2-005 (AID 967);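 note: series mostly up to about 92 µM; cells exposed to compound for 24 h at 37 °C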
Method in brief: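 Acute cytotoxicity is scored as a concentration-dependent drop in intracellular ATP in human lymphoblastoid LYMP2-005 cells after 24 h compound treatment. ATP is quantified by luciferase luminescence, and AC50 is derived by Hill-equation modelling.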

SMILES	Potency [1]	Potency [2]	Potency [3]	Potency [4]	Potency [5]	Potency [6]	Potency [7]	Potency [8]	Potency [9]	outcome [10]
c1ccsc1	inactive	inactive	inactive	inactive	inactive	inactive	inactive	inactive	inactive	–
Cc1ccccc1Br	inactive	inactive	inactive	inactive	inactive	inactive	inactive	inactive	inactive	–
Cc1cccc2ccccc12	inactive	inactive	inactive	inactive	inactive	inactive	inactive	inactive	inactive	–
CN(C)CCCNCCCN	–	inactive	inactive	–	inactive	inactive	inactive	inactive	inactive	inactive
[O-]/[N+](=N\O)c1ccccc1	inactive	inactive	inactive	inactive	inactive	inactive	inactive	inactive	inactive	–
O=[N+]([O-])c1ccccc1CCO	inactive	–	inactive	inactive	inactive	–	inactive	inactive	inactive	inactive
CCC=O	inactive	inactive	inactive	inactive	inactive	inactive	inactive	inactive	inactive	–
Cc1ccccc1C(N)=O	inactive	inactive	inactive	inactive	inactive	inactive	inactive	inactive	inactive	–
Cc1cccc(Br)c1	inactive	inactive	inactive	inactive	inactive	inactive	inactive	inactive	–	–
CC(=O)Nc1ccc(N)cc1	inactive	inactive	inactive	inactive	inactive	inactive	inactive	inactive	inactive	–
Oc1cccc(Nc2ccccc2)c1	inactive	–	inactive	inactive	inactive	inactive	inactive	–	inactive	inactive
Cc1ccc(C)cc1	inactive	–	inactive	–	inactive	–	inactive	–	inactive	inactive
Nc1ccc(F)cc1F	inactive	–	inactive	inactive	inactive	–	inactive	inactive	inactive	inactive
CC(C)N(C)C	inactive	inactive	inactive	inactive	inactive	inactive	inactive	inactive	–	–
O=C1C=CCCC1	–	inactive	inactive	–	inactive	inactive	inactive	inactive	inactive	inactive
CSCCC=O	inactive	inactive	inactive	inactive	inactive	inactive	inactive	inactive	–	–
CCCCCCCCN	inactive	inactive	inactive	inactive	inactive	inactive	inactive	inactive	–	–
CC(C)(O)CCC(C)(C)O	inactive	inactive	inactive	inactive	inactive	inactive	inactive	inactive	–	–
Cc1ccccc1C(=O)O	inactive	inactive	inactive	inactive	inactive	inactive	inactive	–	–	–
N#Cc1ccccc1	inactive	–	inactive	–	inactive	inactive	inactive	inactive	inactive	inactive
Cc1ccc(CO)cc1	inactive	–	inactive	inactive	inactive	–	inactive	inactive	inactive	inactive
Cc1ccc2oc(=O)ccc2c1	inactive	inactive	inactive	inactive	inactive	inactive	inactive	inactive	inactive	–
COc1cccc2sc(N)nc12	inactive	inactive	inactive	inactive	inactive	inactive	inactive	inactive	inactive	–
O=Cc1ccc(Cl)cc1	inactive	–	inactive	–	inactive	inactive	inactive	inactive	inactive	inactive
O=C(O)CNC(=O)c1ccc([N+](=O)[O-])cc1	inactive	inactive	inactive	inactive	inactive	inactive	inactive	inactive	–	–

SMILES	Potency [1]	Potency [2]	Potency [3]	Potency [4]	Potency [5]	Potency [6]	Potency [7]	Potency [8]	Potency [9]	outcome [10]
O=[N+]([O-])c1cccc(Cl)c1	inactive	inactive	inactive	inactive	inactive	inactive	inactive	inactive	inactive	–
O=C1CCC(=O)O1	inactive	inactive	inactive	inactive	inactive	inactive	inactive	inactive	inactive	–
CCCCC(CC)COCC1CO1 (configuration not stated)	inactive	inactive	inactive	inactive	inactive	inactive	inactive	inactive	inactive	–
Cc1ccc(C)o1	inactive	inactive	inactive	inactive	inactive	inactive	inactive	inactive	–	–
Nc1nc(-c2ccccc2)cs1	inactive	inactive	inactive	inactive	inactive	inactive	inactive	inactive	inactive	–
ICCc1ccccc1	inactive	inactive	inactive	inactive	inactive	inactive	inactive	inactive	inactive	–
Oc1c(Cl)ccc(Cl)c1Cl	inactive	inactive	inactive	inactive	inactive	inactive	inactive	inactive	inactive	–
CC1=C(/C=C/C(C)=C/C=C/C(C)=C\C=O)C(C)(C)CCC1	50.1 µM (active)	50.1 µM (active)	50.1 µM (active)	39.8 µM (active)	50.1 µM (active)	50.1 µM (active)	50.1 µM (active)	–	–	–
Cc1ccc(C(=O)O)cc1	inactive	–	inactive	–	inactive	inactive	inactive	–	inactive	inactive
CNc1ccccc1	inactive	–	inactive	–	inactive	inactive	inactive	inactive	inactive	inactive
C=C(C)C1CC=C(C)C(OC(C)=O)C1 (configuration not stated)	inactive	inactive	inactive	inactive	inactive	–	inactive	inactive	inactive	–
CCCCCO	inactive	inactive	inactive	inactive	inactive	inactive	inactive	inactive	inactive	–
CCN(Cc1ccccc1)c1ccccc1	inactive	–	inactive	inactive	inactive	inactive	inactive	inactive	inactive	–
CCCCC(C=O)CC (configuration not stated)	inactive	inactive	inactive	inactive	inactive	inactive	inactive	–	inactive	–
Clc1cc(Cl)cc(Cl)c1	inactive	inactive	inactive	–	inactive	inactive	inactive	inactive	inactive	–
CC(O)COC(C)(C)C (configuration not stated)	inactive	inactive	inactive	inactive	inactive	inactive	inactive	–	inactive	–
Clc1ccccn1	inactive	–	inactive	–	inactive	inactive	inactive	inactive	inactive	–
Cc1cc(C)c(N)cc1C	inactive	–	inactive	inactive	inactive	inactive	inactive	inactive	inactive	–
CC(C)=CCC/C(C)=C/C=O	inactive	inactive	inactive	–	inactive	–	inactive	inactive	inactive	–
O=C(O)c1cc(Cl)cc(Cl)c1	inactive	inactive	inactive	–	inactive	inactive	inactive	inactive	inactive	–
O=C(O)c1c(Cl)cccc1Cl	inactive	inactive	inactive	inactive	inactive	inactive	inactive	–	inactive	–
OC1CCCC1	inactive	inactive	inactive	inactive	inactive	inactive	inactive	inactive	inactive	–
Cc1c(N)cccc1N	inactive	inactive	inactive	inactive	inactive	inactive	inactive	–	inactive	–
CCCCCCC(=O)O	inactive	inactive	inactive	inactive	inactive	inactive	inactive	inactive	inactive	–
Cc1cccc(C(=O)O)c1	inactive	inactive	inactive	inactive	inactive	inactive	inactive	inactive	inactive	–

SMILES	Potency [1]	Potency [2]	Potency [3]	Potency [4]	Potency [5]	Potency [6]	Potency [7]	Potency [8]	Potency [9]	outcome [10]
COc1ccc(N)c(C)c1	inactive	–	inactive	–	inactive	inactive	inactive	inactive	inactive	–
O=[N+]([O-])c1ccc2nc[nH]c2c1	inactive	–	inactive	inactive	inactive	inactive	inactive	inactive	inactive	–
C=C(C)C(=O)OCC(C)O (configuration not stated)	inactive	inactive	inactive	inactive	inactive	inactive	inactive	–	inactive	–
Cc1ccc(Br)cc1	inactive	inactive	inactive	inactive	inactive	inactive	inactive	inactive	inactive	–
Cc1ccc(Cl)cc1N	inactive	inactive	inactive	–	inactive	inactive	inactive	inactive	inactive	–
Cc1cc(C)cc(O)c1	inactive	inactive	inactive	inactive	inactive	–	inactive	inactive	inactive	–
CCCCN(CCO)CCCC	inactive	inactive	inactive	inactive	inactive	–	inactive	inactive	inactive	–
C=CC(=O)NC(C)C	inactive	inactive	inactive	–	inactive	inactive	inactive	inactive	inactive	–
CCOc1ccc(NC(C)=O)cc1N	inactive	inactive	inactive	inactive	inactive	inactive	inactive	inactive	inactive	–
FC(F)(F)c1ccccc1Cl	inactive	inactive	inactive	inactive	inactive	inactive	inactive	inactive	inactive	–
O=C(Cl)c1c(Cl)cccc1Cl	inactive	inactive	inactive	–	inactive	inactive	inactive	inactive	inactive	–
CCCCC/C=C/C=C/C=O	39.8 µM (active)	–	50.1 µM (active)	31.6 µM (active)	31.6 µM (active)	50.1 µM (active)	39.8 µM (active)	–	–	–
Nc1cc([N+](=O)[O-])ccc1C(=O)O	inactive	inactive	inactive	–	inactive	inactive	inactive	inactive	inactive	–
C1CCOC1	inactive	inactive	inactive	inactive	inactive	inactive	inactive	inactive	inactive	–
CCCCC(=O)N(C)C	inactive	inactive	inactive	–	inactive	–	inactive	inactive	inactive	–
CC(=O)Nc1ccc(C)cc1	inactive	inactive	inactive	inactive	inactive	inactive	inactive	inactive	inactive	–
CO[Si](CCCNCCC[Si](OC)(OC)OC)(OC)OC	inactive	inactive	inactive	inactive	inactive	inactive	inactive	inactive	inactive	–
Nc1nc2ccccc2[nH]1	inactive	–	inactive	inactive	inactive	inactive	inactive	inactive	inactive	–
COc1ccccc1[N+](=O)[O-]	inactive	inactive	inactive	inactive	inactive	inactive	inactive	inactive	inactive	–
O=Cc1c(Cl)cccc1Cl	inactive	inactive	inactive	–	inactive	–	inactive	inactive	inactive	–
O=Nc1ccc(NO)cc1	50.1 µM (active)	–	50.1 µM (active)	–	–	50.1 µM (active)	50.1 µM (active)	inactive	inactive	–
C[C@@H]1CC2(OC[C@]3(C)O[C@H]23)O[C@H]2C[C@@]3(C)[C@@H]4CC[C@H]5C(C)(C)C(O[C@@H]6OC[C@@H](O)[C@H](O)[C@H]6O)CC[C@@]56C[C@@]46CC[C@]3(C)[C@@H]12 (some centres not stated)	inactive	inactive	inactive	inactive	inactive	–	inactive	inactive	inactive	–
O=C1OC(=O)c2c(Br)c(Br)c(Br)c(Br)c21	inactive	–	inactive	inactive	inactive	inactive	inactive	inactive	inactive	–
CCCCCCC=O	inactive	inactive	inactive	inactive	inactive	–	inactive	inactive	inactive	–
O=C(O)c1cccc(Cl)c1Cl	inactive	inactive	inactive	–	inactive	inactive	inactive	inactive	inactive	–

From PubChem BioAssay (NCATS)
